This is an account of results in publication PMC5540273 (PLoS ONE, 2017).

Some test systems named below: NEK11; NEK1; NEK2; NEK3; NEK4; NEK5; NEK6; NEK7; NEK9; NLK; PAK1; PAK2; PAK3; PAK4; PAK6; PAK7.
Conditions in all cases: concentration: 1 μM, replicates: in singlicate; n = 1
The subject of the next assay is T1, NIK.
T1 construct: gene MAP3K14

The test system of the next assay is T2, NIM1.
T2 construct: gene MGC42105

The next assay relates to T3, OSR1.
T3 construct: gene OXSR1

Another assay relates to T4, PCTK1.
T4 construct: gene CDK16
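Also: KINOMEscan kinase panel screen.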

As for `CSc1cccc2c(-c3ccncn3)c(-c3ccc(F)cc3)nn12` [GW514786], the “%Inh” value in the assay on NEK11 turned out to be 0%; in the assay with NEK1, 0%; in the assay on NEK2, 0%; in the assay with NEK3, 0%; with NEK4, 15%; in the assay with NEK5 it was 7%. Moreover, the “%Inh” value is reported as 0% in the assay with NEK6; 0% in the assay with NEK7; 1% in the assay on NEK9; 14% in the assay on NIK; 19% in the assay on NIM1; 70% in the assay with NLK. Further, the “%Inh” value was 8% in the assay with OSR1; 11% in the assay with PAK1; 25% with PAK2; 19% in the assay with PAK3; 0% in the assay on PAK4; 3% with PAK6. Moreover, the entries for the “%Inh” value with PAK7 and in the assay on PCTK1 were 0% and 2%, respectively.

On to `COc1ccc(Nc2nccc(NCCNC(=O)c3cc4ccccc4s3)n2)cc1` [GSK1379896], for which the “%Inh” value with NEK11 is 3%; in the assay with NEK1, 0%; in the assay on NEK2, 22%; in the assay with NEK3 it was 0%; with NEK4, 14%; with NEK5 it was 13%. Further, the “%Inh” value turned out to be 0% with NEK6; 0% in the assay on NEK7; 21% in the assay with NEK9; 7% in the assay with NIK; 4% in the assay with NIM1; 49% with NLK. The “%Inh” value in the assay on OSR1 was 10%; with PAK1 it was 7%; with PAK2, 0%; with PAK3 it was 2%; in the assay on PAK4, 0%; in the assay with PAK6, 1%. Further, the “%Inh” value is 0% with PAK7 and 1% with PCTK1.

With `CC(=O)N1CCN(c2ccc(Nc3nccc(-c4sc(C(C)C)nc4-c4cccc(NS(=O)(=O)c5cccc(Cl)c5)c4)n3)cn2)CC1` [GSK1660437], the “%Inh” value is reported as 90% with NEK11; 0% in the assay on NEK1; 42% in the assay on NEK2; 0% with NEK3; 6% in the assay with NEK4; 2% in the assay with NEK5. The “%Inh” value in the assay with NEK6 turned out to be 32%; with NEK7, 73%; with NEK9, 85%; with NIK, 17%; in the assay with NIM1, 0%; in the assay with NLK, 91.8%. Also, the “%Inh” value in the assay with OSR1 was 5%; in the assay with PAK1 it was 72%; in the assay with PAK2 it was 90.1%; with PAK3 it was 57%; in the assay with PAK4, 0%; with PAK6, 0%. The “%Inh” value in the assay on PAK7 is given as 0%; in the assay with PCTK1, 98.6%.

For the molecule `Cl.Cl.NCC(C(=O)Nc1cc(Br)c(-c2ccnc3[nH]ccc23)s1)c1ccccc1` (stereo not drawn) [GSK1269851], the “%Inh” value with NEK11 came to 0%; in the assay with NEK1, 0%; in the assay with NEK2 it was 15%; in the assay with NEK3 it was 18%; with NEK4, 15%; in the assay with NEK5, 0%. In addition, the “%Inh” value in the assay with NEK6 is 0%; with NEK7, 10%; in the assay on NEK9, 9%; in the assay on NIK, 8%; with NIM1, 11%; with NLK it was 0%. For the same molecule, the “%Inh” value came out at 36% in the assay on OSR1; 17% in the assay on PAK1; 32% in the assay on PAK2; 27% with PAK3; 0% with PAK4; 0% in the assay on PAK6. Moreover, the “%Inh” value was determined as 51% in the assay with PAK7 and 11% with PCTK1.

Take `NCCCC(NC(=O)c1cc(Br)c(-c2ccnc3[nH]ccc23)s1)c1ccccc1.O=C(O)C(F)(F)F.O=C(O)C(F)(F)F` (stereo not drawn) [GSK1287544]: the “%Inh” value was found to be 0% in the assay on NEK11; 74% with NEK1; 9% in the assay with NEK2; 0% in the assay with NEK3; 9% in the assay on NEK4; 88% in the assay on NEK5. The “%Inh” value in the assay with NEK6 is listed as 16%; in the assay on NEK7, 0%; in the assay on NEK9, 17%; in the assay on NIK it was 16%; in the assay with NIM1, 15%; in the assay on NLK, 0%. Moreover, the “%Inh” value in the assay on OSR1 is reported as 57%; with PAK1, 2%; in the assay on PAK2, 41%; with PAK3, 67%; in the assay on PAK4, 2%; in the assay with PAK6, 56%. Besides, the entries for the “%Inh” value with PAK7 and in the assay on PCTK1 were 29% and 10%, respectively.

Turning to `Cl.Cl.NCC(NC(=O)c1cc(-c2ccccc2)c(-c2ccnc3[nH]ccc23)s1)c1ccccc1` (stereo not drawn) [GSK1321561], the “%Inh” value in the assay with NEK11 came out at 6%; in the assay with NEK1, 0%; in the assay with NEK2, 8%; in the assay on NEK3, 0%; in the assay with NEK4, 0%; with NEK5, 6%. Further, the “%Inh” value in the assay with NEK6 is given as 0%; in the assay with NEK7, 0%; in the assay on NEK9, 13%; with NIK, 17%; with NIM1, 50%; with NLK, 55%. Besides, the “%Inh” value in the assay with OSR1 amounted to 15%; in the assay with PAK1, 4%; in the assay on PAK2 it was 0%; with PAK3, 30%; with PAK4, 0%; in the assay with PAK6, 12%. Moreover, the “%Inh” value in the assay with PAK7 was found to be 44%; in the assay with PCTK1 it was 7%.

Take `Nc1n[nH]c2cnc(-c3ccccc3)cc12` [SB-642124]: the “%Inh” value is reported as 3% in the assay on NEK11; 0% with NEK1; 0% in the assay on NEK2; 79% in the assay with NEK3; 12% in the assay on NEK4; 96.5% in the assay with NEK5. Also, the “%Inh” value in the assay on NEK6 is recorded as 0%; with NEK7 it was 0%; with NEK9, 0%; in the assay with NIK, 10%; with NIM1, 29%; in the assay on NLK, 31%. Moreover, the “%Inh” value is 12% in the assay on OSR1; 21% with PAK1; 15% in the assay on PAK2; 34% with PAK3; 0% with PAK4; 0% in the assay on PAK6. In addition, the results for the “%Inh” value in the assay on PAK7 and in the assay with PCTK1 were 6% and 11%, respectively.

On to `FC(F)(F)c1ccc(/C=C/c2cncnc2Nc2ccc3[nH]c(Cc4ccccc4)nc3c2)cc1` [GW709199], for which the “%Inh” value in the assay on NEK11 was 9%; in the assay with NEK1 it was 0%; in the assay on NEK2, 0%; in the assay with NEK3 it was 30%; in the assay with NEK4, 0%; in the assay with NEK5 it was 23%. Moreover, the “%Inh” value with NEK6 was found to be 13%; with NEK7 it was 0%; in the assay with NEK9 it was 2%; with NIK it was 0%; in the assay on NIM1, 0%; in the assay on NLK it was 9%. For the same molecule, the “%Inh” value is 0% with OSR1; 4% in the assay on PAK1; 16% in the assay with PAK2; 0% with PAK3; 0% in the assay with PAK4; 0% in the assay on PAK6. In addition, the “%Inh” value in the assay on PAK7 and with PCTK1 was 0% each time.

For the molecule `O=C(Nc1cccc(-c2nn3ccccc3c2-c2ccnc(Nc3cccc(F)c3)n2)c1)c1c(F)ccc(F)c1Cl` [GSK357952], the “%Inh” value in the assay with NEK11 is recorded as 6%; with NEK1, 0%; in the assay with NEK2, 20%; in the assay with NEK3, 0%; in the assay with NEK4 it was 6%; with NEK5 it was 0%. For the same molecule, the “%Inh” value in the assay on NEK6 amounted to 0%; with NEK7, 6%; in the assay with NEK9 it was 19%; in the assay with NIK it was 36%; in the assay with NIM1 it was 7%; in the assay with NLK, 46%. Further, the “%Inh” value turned out to be 2% in the assay on OSR1; 0% in the assay on PAK1; 2% in the assay on PAK2; 16% with PAK3; 0% in the assay with PAK4; 0% with PAK6. Further, the “%Inh” value in the assay on PAK7 was 15%; in the assay with PCTK1 it was 0%.
